Data on seven compounds can be found in PubChem BioAssay.

A short description of assay [1]: liver-stage malaria parasite growth inhibition, primary screen, cell-based, HepG2, luciferase luminescence, HepG2 viability (AID 624349).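 Note: 100% = mean of DMSO negative control wells on the same plate.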 Particulars: P. berghei liver stage in HepG2, luciferase luminescence, concentration not given here; parasite load remaining: stronger effect = lower value; viability: measured here: HepG2 viability without parasites.
Assay [2] is described as follows: differential killing of epithelial or mesenchymal cells, primary screen, imaging, PC-3E GFP, TEM4-18 mCherry, co-culture (AID 1345086;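 active = compounds killing one labelled cell type while sparing the other, by normalised counts and ratio limits, not self-fluorescent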;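 for all read-outs here: cells exposed to compound for 72 h before imaging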;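 for red/green cell ratio (normalised): normalised mesenchymal count divided by normalised epithelial count so high means epithelial killing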). As to conditions: imaging cell counts, at 1 µM; for red/green cell ratio (normalised): actives lie on both sides, counts scaled to control wells, 1 = unselective.
Assay [3] can be described thus: sensitizers of A549 cells to miR-34 induction, primary screen, imaging, A549 dox-inducible miR-34, nuclei and caspase counts (AID 1347080;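 active = compounds whose cell count with miR-34 switched on is under 0.7 times the count with it off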). Particulars: A549 miR-34 inducible, Hoechst nuclei count, 48 h.
The nature of assay [4]: survival rescue of mitochondrial mutant cells in low glucose, primary screen, MELAS cybrids, Rieske KO mouse fibroblasts, CellTiter-Glo (AID 1508586;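 active = mean z-score across replicates of 1.96 or higher in either the MELAS or the Rieske mutant cell line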;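 note: z relative to plate mean and SD of compound and empty wells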). For orientation: Cellular ATP, detected with luciferase, serves as a proxy for viable cell number.
Assay [5] in a line: polyglutamine-triggered caspase-3 activation inhibitors, cell-based (AID 1583). As to conditions: polyglutamine-induced caspase-3 activation, cell assay; stronger effect = higher value;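 tested at 10 µM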.
Assay [6] is described as follows: suppressors of polyQ aggregation in yeast, 75Q-TubU reporter (AID 1593). As to conditions: Yeast 75Q polyglutamine aggregation reporter.
Assay [7] in a line: rescue of polyQ-huntingtin neuronal dysfunction in worms, whole organism, C. elegans mechanosensory neurons, N-terminal huntingtin (AID 1599). Particulars: touch response, stronger effect = higher value.
Assay [8] in a line: inhibitors of mitochondrial cytochrome c release, biochemical, purified mitochondria (AID 1603).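 Note: mouse liver mitochondria challenged with calcium chloride; signal normalized to the plate average as 100%.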 Particulars: stronger effect = lower value.
The nature of assay [9]: inhibitors of polyQ protein aggregation (AID 1604). Particulars: polyglutamine-induced protein aggregation inhibition assay; stronger effect = higher value; tested at 2.5 µM.
A short description of assay [10]: enhancers of glutamate uptake in motor neurons, MN-1 cell line (AID 1612).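 Note: tested at 1 µM final; 0% = mean of DMSO vehicle wells on each plate; positive means more glutamate uptake than control and negative means less.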 As to conditions: MN-1 motor neuron cells, stronger effect = higher value.
A short description of assay [11]: reducers of polyQ inclusions in PC12 cells, cell-based, NGF-treated PC12, GFPQ80 (AID 1614).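 Note: lower means fewer inclusions and 0 means no inclusions at all.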 Particulars: PC12 NGF-treated GFP-polyQ80 inclusion reduction.
Assay [12] is described as follows: suppressors of polyglutamine aggregation in yeast, 75Q-TubH (AID 1616). Particulars: S. cerevisiae 75Q-TubH polyglutamine aggregation suppression; stronger effect = higher value.
Assay [13] can be described thus: phospholipid biosynthesis inhibitors in animal cells, primary screen, cell-based, LOPAC library, screen 4 (AID 1347384; call rule not given here). As to conditions: phospholipid biosynthesis inhibition screen, at 10 µM.
[14] abbreviates: measured here: epithelial PC-3E GFP cell survival.
Setting [15] is: measured here: mesenchymal TEM4-18 mCherry cell survival.
[16] abbreviates: stronger effect = lower value, cell number ratio, induced over uninduced.
Where [17] appears, read: measured here: relative caspase fold change +Dox/-Dox.
Where [18] appears, read: measured here: total cells with miR-34 induction, stronger effect = lower value.
[19] abbreviates: measured here: total cells without miR-34 induction.

Several values for one entry are separate records, joined by “and”; a condition that tells them apart may be missing. Identical values can stand only once. For some of these results: Measured potencies and affinities stand elsewhere. Activity calls are given as the source filed them. Cut-off read from the data, not from the text of the source, unless noted: active = parasite load remaining mostly below about 12% (no sharp cut-off); inactive = mostly above about 10%. Square brackets hold non-standard residues; d marks the D form. Side chains are listed from the residue outwards. Peptide text beside a SMILES is read from it. * marks the point of attachment. X2 = CCC(C)C(N)C1=NC(C(=O)*)CS1; Orn = NCCC[CH](N)C(=O)O

As for `CCCCCC(O)C1C(=O)OC(C)C(O)/C=C/C=C/C=C/C=C/C=C(\C)C(O)CC(O)CC(O)CC(O)CC(O)CC(O)CC1O` (centres undefined), in assay [1], the parasite load remaining is 18% (inactive). Besides, the viability (commonly a read-out of living cells in per cent, often relative to untreated cells) in assay [1] came out at 94.9%. For the same compound, the red/green cell ratio (normalised) in assay [2] is 1.13 (inactive). Also, the normalised cell number was 0.84 in [2] (setting [14]) and 0.95 in [2] (setting [15]). Also, the fold change in assay [3] (setting [16]) is 0.935 (inactive); in assay [3] (setting [17]), 2.39. In addition, the results for the cell count in assay [3] (setting [18]) and in [3] (setting [19]) were 11500 and 12300, respectively.

`C[C@H](N[C@@H](CCc1ccccc1)C(=O)O)C(=O)N1CCC[C@H]1C(=O)O`: in assay [2], the red/green cell ratio (normalised) was 0.88 (inactive). The figures for the normalised cell number in assay [2] (setting [14]) and in assay [2] (setting [15]) were 1.17 and 1.03, respectively. For the same compound, the z-score in [4] (MELAS cybrid survival, CellTiter-Glo 48 h, stronger effect = higher value) was 0.249 (inactive); in [4] (Rieske KO mouse fibroblast survival, CellTiter-Glo 72 h), -0.206.

Take `Cc1nc(N)cc(C[n+]2csc(CCO)c2C)n1`: the parasite load remaining in assay [1] was 58.2% (inactive). The viability in [1] was 97.3%. Moreover, the red/green cell ratio (normalised) in assay [2] is 0.91 (inactive). The results for the normalised cell number in [2] (setting [14]) and in assay [2] (setting [15]) were 0.96 and 0.87, respectively. Also, the fold change in assay [3] (setting [16]) is 0.946 (inactive); in [3] (setting [17]) it was 4.78. Further, the figures for the cell count in assay [3] (setting [18]) and in [3] (setting [19]) were 12800 and 13500, respectively.

For the compound `CC1OC1P(=O)(O)O` (centres undefined), in [5], the inhibition (as a rule, the relative decrease from the control value, in per cent) is -3.29%. Besides, in assay [6], the score turned out to be 1.42. The compound further returned a rescue above control in [7] of 16.3. Besides, the cytochrome c release ratio in assay [8] was found to be 6.79. The same compound gave an inhibition of aggregation in assay [9] of 83.9%. Moreover, the glutamate uptake change in assay [10] was -1.38%. In assay [11], the inclusion score was 2. The same compound came in with an aggregation suppression score in assay [12] of 1.43. For the same compound, in [1], the parasite load remaining is 59.9% (inactive) and 33.6% (inactive); the viability was 74.5% and 90.1%. Also, in assay [2], the red/green cell ratio (normalised) is 1.09 (inactive). In assay [2] (setting [14]), this compound showed a normalised cell number of 1.06. In addition, the normalised cell number in assay [2] (setting [15]) stood at 1.16. The outcome in assay [13] was inactive.

Consider `CC[C@@H]1OC(=O)C[C@@H](O)[C@H](C)[C@@H](O[C@@H]2O[C@H](C)[C@@H](O)[C@H](N(C)C)[C@H]2O)[C@@H](CCN2C[C@H](C)C[C@H](C)C2)C[C@@H](C)C(=O)/C=C/C(C)=C\[C@@H]1CO[C@@H]1O[C@H](C)[C@@H](O)[C@@H](OC)[C@H]1OC`, for which, in assay [1], the parasite load remaining is 64.4% (inactive). Besides, in [1], the viability was determined as 108%. In [2], the red/green cell ratio (normalised) is 0.98 (inactive). In addition, the normalised cell number was found to be 1.1 in assay [2] (setting [14]) and 1.07 in assay [2] (setting [15]). Further, the fold change is 0.885 (inactive) in assay [3] (setting [16]) and 3.65 in assay [3] (setting [17]). The cell count came out at 12100 in assay [3] (setting [18]) and 13600 in assay [3] (setting [19]).

Consider `O=C(O)c1cc(O)c2c(c1)[C@@H]([C@H]1c3cc(C(=O)O)cc(O)c3C(=O)c3c(O[C@H]4O[C@H](CO)[C@@H](O)[C@H](O)[C@H]4O)cccc31)c1cccc(O[C@H]3O[C@H](CO)[C@@H](O)[C@H](O)[C@H]3O)c1C2=O`, for which the parasite load remaining in assay [1] was 132% (inactive) and 77.3% (inactive). In addition, the viability in [1] is 80.8% and 104%. The red/green cell ratio (normalised) in assay [2] was 0.69 (inactive). The normalised cell number in assay [2] (setting [14]) worked out at 1.22; in [2] (setting [15]) it was 0.84. For the same compound, the fold change in assay [3] (setting [16]) was 0.789 (inactive); in assay [3] (setting [17]), 9.83. Further, the figures for the cell count in assay [3] (setting [18]) and in [3] (setting [19]) were 10200 and 12900, respectively.

In the case of `CCC(C)C(N)C1=NC(C(=O)NC(CC(C)C)C(=O)NC(CCC(=O)O)C(=O)NC(C(=O)NCCCCC2NC(=O)C(CC(N)=O)NC(=O)C(CC(=O)O)NC(=O)C(Cc3cnc[nH]3)NC(=O)C(Cc3ccccc3)NC(=O)C(C(C)CC)NC(=O)C(CCCN)NC2=O)C(C)CC)CS1` (stereo not drawn) (cyclo(DNK([Ile-Glu-Leu-X2])[Orn]IFH); configuration not given here), the parasite load remaining in assay [1] was 93.7% (inactive) and 69.5% (inactive). In addition, the viability in [1] was 71.2% and 97.2%. For the same compound, the red/green cell ratio (normalised) in assay [2] was 0.87 (inactive). The values for the normalised cell number in assay [2] (setting [14]) and in [2] (setting [15]) were 1.23 and 1.06, respectively. In addition, the values for the fold change in assay [3] (setting [16]) and in [3] (setting [17]) were 0.838 (inactive) and 0.994, respectively. Moreover, the cell count worked out at 10300 in assay [3] (setting [18]) and 12300 in assay [3] (setting [19]).
